Data as given in PubChem BioAssay AID1159580 (chemical genetic matrix, 2015).
Among all 5,500 compounds or so, about 2,000 (36%) were called active. Not shown: some 18% with an inconclusive outcome. Rule as the data show it: active = normalized growth mostly below about 0.91 (no sharp cut-off); inconclusive = no clear call, values can overlap the other calls; inactive = mostly above about 0.92. Some of the results follow.

Experiment: chemical genetic growth profiling, strain panel (AID 1159580);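 also: tested at 20 µM; growth read once vehicle control cultures reached saturation at 30 °C; 1 = growth at the plate median or of vehicle wells; lower values mean less growth of the strain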
Settings: growth OD
[1] = S. cerevisiae deletion strains, locus YDL101C, strain DUN1, active compounds read low
[2] = S. cerevisiae deletion strains, locus YHR030C, strain SLT2, active compounds read low
[3] = S. cerevisiae deletion strains, locus YAL013W, strain DEP1, active compounds read low
[4] = S. cerevisiae deletion strains, locus YBR229C, strain ROT2, active compounds read low
[5] = S. cerevisiae deletion strains, locus YDL134C, strain PPH21, active compounds read low
[6] = S. cerevisiae deletion strains, locus YDR150W, strain NUM1, active compounds read low
[7] = S. cerevisiae deletion strains, locus YEL061C, strain CIN8, active compounds read low
[8] = S. cerevisiae deletion strains, locus YGR078C, strain PAC10, active compounds read low
[9] = S. cerevisiae deletion strains, locus YHR087W, strain rtc3, active compounds read low
[10] = S. cerevisiae deletion strains, locus YJR043C, strain POL32, active compounds read low
[11] = S. cerevisiae deletion strains, locus YJR075W, strain HOC1, active compounds read low
[12] = S. cerevisiae deletion strains, locus YLR039C, strain RIC1, active compounds read low
[13] = S. cerevisiae deletion strains, locus YLR058C, strain SHM2 (second series), active compounds read low
[14] = S. cerevisiae deletion strains, locus YLR085C, strain ARP6, active compounds read low
[15] = S. cerevisiae deletion strains, locus YLR262C, strain YPT6, active compounds read low
[16] = S. cerevisiae deletion strains, locus YML094W, strain GIM5, active compounds read low
[17] = S. cerevisiae deletion strains, locus YMR219W, strain ESC1, active compounds read low
[18] = S. cerevisiae deletion strains, locus YMR263W, strain SAP30, active compounds read low
[19] = S. cerevisiae deletion strains, locus YNL153C, strain GIM3, active compounds read low
[20] = S. cerevisiae deletion strains, locus YNL298W, strain CLA4 (second series), active compounds read low
[21] = S. cerevisiae deletion strains, locus YNL322C, strain KRE1, active compounds read low
[22] = S. cerevisiae deletion strains, locus YNR030W, strain Alg12, active compounds read low
[23] = S. cerevisiae deletion strains, locus YPL055C, strain LGE1, active compounds read low
[24] = S. cerevisiae deletion strains, locus YPL241C, strain CIN2, active compounds read low
[25] = S. cerevisiae deletion strains, locus YPR135W, strain CTF4, active compounds read low

Measured: normalized growth

CCCCCCCC1CCC/C1=N/OC(=O)c1cccs1 (stereo not drawn)
inactive: S. cerevisiae deletion strains, locus YAR019C, strain CDC15, active compounds read low 1.01 | S. cerevisiae deletion strains, locus YBL105C, strain PKC1, active compounds read low 1.01 | S. cerevisiae deletion strains, locus YBR135W, strain CKS1, active compounds read low 1.01 | S. cerevisiae deletion strains, locus YBR136W, strain MEC1, active compounds read low 1 | S. cerevisiae deletion strains, locus YBR160W, strain CDC28, active compounds read low 0.997 | S. cerevisiae deletion strains, locus YDL017W, strain CDC7, active compounds read low 0.995 | S. cerevisiae deletion strains, locus YDL028C, strain MPS1, active compounds read low 0.999 | [1] 0.973 | S. cerevisiae deletion strains, locus YDL108W, strain KIN28, active compounds read low 0.996 | S. cerevisiae deletion strains, locus YDL132W, strain cdc53, active compounds read low 0.991 | S. cerevisiae deletion strains, locus YDL214C, strain PRR2, active compounds read low 0.965 | S. cerevisiae deletion strains, locus YDR052C, strain DBF4, active compounds read low 0.983 | S. cerevisiae deletion strains, locus YDR054C, strain cdc34, active compounds read low 0.989 | S. cerevisiae deletion strains, locus YDR226W, strain ADK1, active compounds read low 0.996 | S. cerevisiae deletion strains, locus YDR477W, strain SNF1, active compounds read low 0.957 | S. cerevisiae deletion strains, locus YER123W, strain YCK3, active compounds read low 0.947 | S. cerevisiae deletion strains, locus YER133W, strain GLC7, active compounds read low 0.97 | S. cerevisiae deletion strains, locus YFL009W, strain cdc4, active compounds read low 0.992 | S. cerevisiae deletion strains, locus YFL029C, strain CAK1, active compounds read low 1.01 | S. cerevisiae deletion strains, locus YFR003C, strain YPI1, active compounds read low 1.01 | S. cerevisiae deletion strains, locus YFR019W, strain FAB1, active compounds read low 0.938 | S. cerevisiae deletion strains, locus YFR028C, strain CDC14, active compounds read low 0.98 | S. cerevisiae deletion strains, locus YGR040W, strain KSS1, active compounds read low 0.967 | S. cerevisiae deletion strains, locus YGR052W, strain FMP48, active compounds read low 0.988 | S. cerevisiae deletion strains, locus YGR092W, strain DBF2, active compounds read low 0.906 | S. cerevisiae deletion strains, locus YHR079C, strain IRE1, active compounds read low 0.871 | S. cerevisiae deletion strains, locus YHR082C, strain KSP1, active compounds read low 1.07 | S. cerevisiae deletion strains, locus YHR205W, strain SCH9, active compounds read low 0.753 | S. cerevisiae deletion strains, locus YIL147C, strain SLN1, active compounds read low 0.992 | S. cerevisiae deletion strains, locus YJL095W, strain BCK1, active compounds read low 0.91 | S. cerevisiae deletion strains, locus YJL128C, strain PBS2, active compounds read low 1.01 | S. cerevisiae deletion strains, locus YJL157C, strain FAR1, active compounds read low 0.967 | S. cerevisiae deletion strains, locus YJR016C, strain ILV3, active compounds read low 0.99 | S. cerevisiae deletion strains, locus YJR066W, strain TOR1 (second series), active compounds read low 0.934 | S. cerevisiae deletion strains, locus YJR066W, strain TOR1, active compounds read low 0.986 | S. cerevisiae deletion strains, locus YKL048C, strain ELM1, active compounds read low 0.985 | S. cerevisiae deletion strains, locus YKL067W, strain YNK1, active compounds read low 0.939 | S. cerevisiae deletion strains, locus YKL101W, strain HSL1, active compounds read low 0.934 | S. cerevisiae deletion strains, locus YKL193C, strain SDS22, active compounds read low 1.02 | S. cerevisiae deletion strains, locus YKL203C, strain TOR2, active compounds read low 1 | S. cerevisiae deletion strains, locus YLR133W, strain CKI1, active compounds read low 0.96 | S. cerevisiae deletion strains, locus YLR403W, strain SFP1, active compounds read low 0.945 | S. cerevisiae deletion strains, locus YML070W, strain DAK1, active compounds read low 0.902 | S. cerevisiae deletion strains, locus YMR001C, strain CDC5, active compounds read low 1.02 | S. cerevisiae deletion strains, locus YMR205C, strain PFK2 (second series), active compounds read low 0.944 | S. cerevisiae deletion strains, locus YMR277W, strain FCP1, active compounds read low 1.03 | S. cerevisiae deletion strains, locus YNL006W, strain LST8, active compounds read low 1.01 | S. cerevisiae deletion strains, locus YNL020C, strain ARK1, active compounds read low 0.896 | S. cerevisiae deletion strains, locus YNL161W, strain CBK1, active compounds read low 1.02 | S. cerevisiae deletion strains, locus YNL183C, strain NPR1, active compounds read low 0.944 | S. cerevisiae deletion strains, locus YNL207W, strain RIO2, active compounds read low 0.976 | S. cerevisiae deletion strains, locus YNL222W, strain SSU72, active compounds read low 1.02 | S. cerevisiae deletion strains, locus YNL307C, strain MCK1 (second series), active compounds read low 0.901 | S. cerevisiae deletion strains, locus YOL078W, strain AVO1, active compounds read low 1.02 | S. cerevisiae deletion strains, locus YOL136C, strain PFK27, active compounds read low 0.961 | S. cerevisiae deletion strains, locus YOR061W, strain CKA2, active compounds read low 0.88 | S. cerevisiae deletion strains, locus YOR119C, strain RIO1, active compounds read low 1.03 | S. cerevisiae deletion strains, locus YOR231W, strain MKK1, active compounds read low 0.859 | S. cerevisiae deletion strains, locus YOR329C, strain SCD5, active compounds read low 1.02 | S. cerevisiae deletion strains, locus YPL031C, strain PHO85, active compounds read low 0.935 | S. cerevisiae deletion strains, locus YPL153C, strain RAD53, active compounds read low 0.937 | S. cerevisiae deletion strains, locus YPL204W, strain HRR25, active compounds read low 0.919 | S. cerevisiae deletion strains, locus YPL209C, strain IPL1, active compounds read low 1 | S. cerevisiae deletion strains, locus YPR025C, strain CCL1, active compounds read low 1.02 | S. cerevisiae deletion strains, locus YPR106W, strain ISR1, active compounds read low 0.999 | S. cerevisiae deletion strains, locus YPR111W, strain DBF20, active compounds read low 0.991 | S. cerevisiae deletion strains, strain NNK1, active compounds read low 0.987 | S. cerevisiae deletion strains, strain TSCII, active compounds read low 0.995
active: [2] 0.763 | S. cerevisiae deletion strains, locus YLR113W, strain HOG1, active compounds read low 0.739 | S. cerevisiae deletion strains, locus YPL256C, strain CLN2, active compounds read low 0.858

CCCCCCCC1CC/C(=C\c2ccc(/C=C3\CCC(CCCCCCC)C3=O)cc2)C1=O (stereo not drawn)
inactive: [3] 1.01 | [4] 1.01 | [1] 0.985 | [5] 1.01 | [6] 0.936 | [7] 0.999 | [8] 0.998 | [2] 1.07 | [9] 1.01 | S. cerevisiae deletion strains, locus YJL187C, strain SWE1, active compounds read low 1.01 | [10] 1.01 | [11] 1.04 | [12] 1.05 | [13] 1.01 | [14] 1.02 | [15] 1.04 | [16] 0.979 | [17] 1 | [18] 1.01 | [19] 1 | [20] 1.04 | [21] 0.994 | [22] 1 | [23] 0.97 | [24] 0.978 | [25] 1.03

COc1ccc(CN(Cc2ccc(OC)cc2)C(=O)c2cccs2)cc1
inactive: [3] 0.976 | [4] 0.974 | S. cerevisiae deletion strains, locus YCL061C, strain MRC1, active compounds read low 1.01 | [1] 0.969 | [5] 0.974 | [6] 0.98 | [7] 0.974 | [8] 1 | S. cerevisiae deletion strains, locus YGR229C, strain SMI1, active compounds read low 0.976 | [2] 0.971 | [9] 0.959 | [10] 0.994 | [11] 0.976 | [12] 0.92 | [13] 0.99 | [14] 0.97 | [15] 0.925 | [16] 0.953 | [17] 0.992 | [18] 1.01 | S. cerevisiae deletion strains, locus YMR307W, strain GAS1, active compounds read low 0.812 | S. cerevisiae deletion strains, locus YNL128W, strain TEP1, active compounds read low 0.973 | [19] 0.993 | [20] 0.973 | [21] 0.994 | [22] 0.931 | S. cerevisiae deletion strains, locus YOL006C, strain TOP1, active compounds read low 0.95 | [23] 0.945 | [24] 0.995 | [25] 0.952 | S. cerevisiae strains, strain wild type, active compounds read low 0.976
